Source: PubChem (National Center for Advancing Translational Sciences (NCATS))
Hits are enriched below; roughly 19% of the tested compounds scored in any of these assays.
Gal4-VP16 FLuc – Gal4-VP16 reporter inhibition counter-screen | Drosophila S2 Gal4-VP16 UAS-luciferase, luminescence, 20 h | Potency, µM (titrated, usually from 53.6 µM), usual class: inhibitors | actives 3.5% (n = 310,000);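 note: Gal4-VP16 expression switched on by copper sulfate through the metallothionein promoter; nearly all actives have a fitted effect of over 50% in size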
TDP1 cell CPT – DT40-hTDP1 cell growth loss with CPT | chicken DT40 Tdp1-/-;hTDP1 cells + 20 nM CPT, ATP luminescence, 48 h | Potency, µM (doses to about 46.2 µM), most hits filed as inhibitors | actives 12% (n = 420,000); note: nearly all actives have a fitted effect of over 55% in size
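Chicken DT40 Tdp1-/- cells stably complemented with human TDP1 were seeded at 400 cells/well in medium containing 20 nM camptothecin, exposed to pin-transferred compounds, and grown at 37 °C for at least 48 hr. Viability was read as ATP luminescence.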
RORgamma inh – blocks mouse ROR gamma transcriptional activity; P51450; Drosophila S2 Gal4-RORgamma UAS-luciferase reporter, 20 h; Potency, µM (series often up to 53.6 µM), usual class: inhibitors; actives 5.4% (n = 310,000); note: nearly all actives have a fitted effect of over 60% in size
Target sequence (P51450 whole entry, looked up, the tested form may be a part): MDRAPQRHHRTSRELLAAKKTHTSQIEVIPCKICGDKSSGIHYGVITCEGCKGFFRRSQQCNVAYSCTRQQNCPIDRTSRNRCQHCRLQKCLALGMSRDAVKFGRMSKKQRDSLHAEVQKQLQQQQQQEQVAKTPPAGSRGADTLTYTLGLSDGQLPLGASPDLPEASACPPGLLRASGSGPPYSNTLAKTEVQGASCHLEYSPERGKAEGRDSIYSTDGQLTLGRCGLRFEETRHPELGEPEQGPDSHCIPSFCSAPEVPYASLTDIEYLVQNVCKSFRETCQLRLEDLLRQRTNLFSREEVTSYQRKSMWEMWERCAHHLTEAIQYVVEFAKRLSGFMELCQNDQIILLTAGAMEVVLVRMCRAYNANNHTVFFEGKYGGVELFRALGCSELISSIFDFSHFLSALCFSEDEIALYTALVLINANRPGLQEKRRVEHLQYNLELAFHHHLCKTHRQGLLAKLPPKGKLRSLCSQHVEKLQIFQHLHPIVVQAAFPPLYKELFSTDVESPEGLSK
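Stably transfected Drosophila Schneider cells are the test system, with ROR gamma fused to Gal4 and luciferase under UAS control; luminescence is read after 20 hr of 700 uM copper sulfate induction at ambient temperature.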
DT40 TDP1 no CPT – qHTS for Inhibitors of human tyrosyl-DNA phosphodiesterase 1 (TDP1): qHTS in cells in absence of CPT; actives 15% (n = 420,000); DT40 Tdp1-/- hTDP1 cells, no CPT, ATP luminescence, 48 h; Potency, µM (doses to about 46.2 µM), hits mostly inhibitors; AID 686978, 2013; note: nearly all actives have a fitted effect of over 55% in size
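Chicken DT40 Tdp1-/- cells complemented with human TDP1, screened without camptothecin (DMSO vehicle only), 400 cells/well. Compounds pin-transferred, cells incubated at 37 °C for at least 48 hr. Growth read as ATP-dependent luminescence (CellTiter-Glo, 30 min at RT).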
TDP1 block – blocks human tyrosyl-DNA phosphodiesterase 1. recombinant TDP1, AlphaScreen DNA substrate cleavage. Potency, µM (top dose mostly 130 µM), most hits filed as inhibitors. actives 0.28% (n = 350,000). Q9NUW8; note: nearly all actives have a fitted effect of over 40% in size
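Recombinant human Tdp1 (E. coli-expressed, 1 nM final) preincubated with compounds 15 min at room temperature, then 5'-biotin/3'-phosphotyrosine-FITC DNA substrate (15 nM final) added for 5 min. AlphaScreen beads (10 ug/ml final) added 10 min; cleavage lowers signal.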
Each line names hits and unclear results; the compound was inactive in the other large screens; ! = a repeat was not active. Calls come from the whole dose curve; as a rule, active = well fitted curve in the direction sought with a large enough effect; inconclusive = small, poorly fitted or top-dose-only effect, or another doubt; inactive = no such curve, though single readings can be large; an effect the other way counts as inactive or inconclusive.

COCCOC(=O)c1[nH]c2c(c1C)C(=O)CC(c1ccc(OC)c(OC)c1)C2 (configuration not stated)	TDP1 cell CPT inconclusive, RORgamma inh inconclusive (no result: TDP1 block)
CCCCC(=O)Nc1cccc(NC(=S)NC(=O)Cc2ccccc2)c1	RORgamma inh inconclusive
COCCn1c(CN2CCN(c3ccccc3)CC2)nc2c1c(=O)n(C)c(=O)n2C	TDP1 cell CPT 10µM, DT40 TDP1 no CPT 10µM (no result: Gal4-VP16 FLuc, RORgamma inh, TDP1 block)
C[C@@H]1CN([C@@H](C)CO)C(=O)CCCn2nncc2CO[C@H]1CN(C)Cc1ccc(-c2ccccc2)cc1	DT40 TDP1 no CPT 16µM (no result: Gal4-VP16 FLuc, RORgamma inh, TDP1 block)
Cc1ccc[n+](CC(=O)Nc2cc(C(F)(F)F)ccc2Cl)c1	none
COc1ccc(C(=O)N2CCc3cc(OC)c(OC)cc3C2COc2ccccc2OC)cc1 (configuration not stated)	TDP1 cell CPT 16µM, DT40 TDP1 no CPT 29µM (no result: Gal4-VP16 FLuc, RORgamma inh)
CCN(CC)c1ccc(NC(=O)c2ccccc2Br)cc1S(=O)(=O)Nc1ccccc1OC	Gal4-VP16 FLuc inconclusive, TDP1 cell CPT 11.6µM, DT40 TDP1 no CPT 10.3µM
Cc1ccc([N+](=O)[O-])c(N)c1	none (no result: TDP1 cell CPT, DT40 TDP1 no CPT)
Cc1nn(CC(=O)N(CC(C)C)C2CCS(=O)(=O)C2)c(C)c1[N+](=O)[O-] (configuration not stated)	none (no result: Gal4-VP16 FLuc, RORgamma inh)
CC(=O)/C=C(\C)Nc1ccc(-c2cnc(-c3ccccc3)o2)cc1	none
COc1ccc(-n2c(C)nc3cc(C(=O)N4CCOCC4)ccc32)cc1	RORgamma inh 2µM
CCCCCC1CC(=O)NC1(C(=O)OCC)C(=O)OCC (configuration not stated)	none (no result: Gal4-VP16 FLuc, RORgamma inh, TDP1 block)
CN(C)c1ccc(C(=S)N2CCN(c3ccc([N+](=O)[O-])cc3)CC2)cc1	TDP1 cell CPT 15µM, DT40 TDP1 no CPT 21µM
CNC(=O)CCn1nc(-c2ccc(C)cc2)c2ccccc2c1=O	none (no result: TDP1 block)
CC(CN1CCOCC1)OC(=O)C(c1ccccc1)c1ccccc1 (configuration not stated)	none
CN(C)S(=O)(=O)c1ccc(-c2cn3ccccc3n2)cc1	Gal4-VP16 FLuc 18µM, DT40 TDP1 no CPT inconclusive
O=c1oc2ccccc2cc1-c1csc(Cc2nc(-c3ccc(Cl)cc3)cs2)n1	TDP1 cell CPT inconclusive, DT40 TDP1 no CPT 26µM
CC(=O)c1c(C)[nH]c(C(=O)OCc2nc3ccsc3c(=O)[nH]2)c1C	TDP1 cell CPT inconclusive (no result: Gal4-VP16 FLuc, RORgamma inh, TDP1 block)
CSc1ccc(CCNC(=O)c2ccc(CS(=O)Cc3ccc(Cl)cc3)o2)cc1 (configuration not stated)	TDP1 cell CPT inconclusive, RORgamma inh inconclusive, DT40 TDP1 no CPT 21µM
CCOc1ccc(N(C(C)C(=O)Nc2cccnc2)S(C)(=O)=O)cc1 (configuration not stated)	none
COc1ccc2nc(-c3ccc(N(C)C)cc3)sc2c1	Gal4-VP16 FLuc 5.01µM, RORgamma inh 0.631µM (no result: TDP1 cell CPT, DT40 TDP1 no CPT)
C[C@H](NC(=O)c1ccccc1Cl)C(=O)OC(C(=O)Nc1cc(C(F)(F)F)ccc1Cl)c1ccccc1 (some centres not stated)	none
Cc1ccc(C)c(CN2C(=O)c3ccccc3S(=O)c3ccc(C(=O)N4CCN(c5ccccn5)CC4)cc32)c1 (configuration not stated)	TDP1 cell CPT inconclusive, DT40 TDP1 no CPT 16µM
O=C(N/N=C1\CC(c2ccccc2)Oc2ccccc21)c1cccnc1 (configuration not stated)	Gal4-VP16 FLuc 3.98µM, TDP1 cell CPT inconclusive, RORgamma inh 5.62µM, DT40 TDP1 no CPT 20.6µM
O=C(N/N=C/c1[nH]c2ccccc2c1Cl)c1cccc(Br)c1	Gal4-VP16 FLuc 7.9µM, RORgamma inh 3.2µM, DT40 TDP1 no CPT inconclusive
CCCOc1ccc(CNC(=O)Cn2c(=O)oc3ccccc32)cc1	TDP1 cell CPT inconclusive, DT40 TDP1 no CPT inconclusive
Cc1c(Cl)cccc1NC(=O)c1cc(-c2ccccc2O)n[nH]1	TDP1 cell CPT inconclusive, DT40 TDP1 no CPT inconclusive
CCOC(=O)c1cnc2ccccc2c1NCc1ccco1	Gal4-VP16 FLuc inconclusive, TDP1 cell CPT inconclusive, RORgamma inh 6.31µM, DT40 TDP1 no CPT inconclusive
Cc1ccc(-n2c(C)cc(C=C3C(=O)N(C)C(=O)N(C)C3=O)c2C)cc1	none (no result: Gal4-VP16 FLuc, RORgamma inh, TDP1 block)
CN(CCCNC(=O)c1nn(C)c2c1CS(=O)(=O)c1ccccc1-2)Cc1ccccc1	none
CCCNC(=O)N1CCC(c2nc3ccccc3s2)CC1	none (no result: TDP1 block)
CN(C)C(=S)NC(=O)C12CC3CC(C)(CC(C)(C3)C1)C2	Gal4-VP16 FLuc 22µM, TDP1 cell CPT inconclusive, RORgamma inh 5µM, DT40 TDP1 no CPT inconclusive
Cc1cccc(C)c1NC(=O)C1(C)CSCC(=O)N1Cc1cccc(C(F)(F)F)c1 (configuration not stated)	TDP1 cell CPT inconclusive, DT40 TDP1 no CPT 26µM (no result: Gal4-VP16 FLuc, RORgamma inh, TDP1 block)
